# According to PubChem BioAssay (EPA / NIEHS):
# Results filed as inconclusive are left out. The source made the active and inactive calls. How the source made its calls, unless noted: active means hit-call score of the fitted dose curve at least 0.9, where 1 is the maximum; inactive means score below 0.9.
# How the values were obtained:
# [1] = ATG_PBREM_CIS: Attagene CIS-FACTORIAL HepG2 Assay for human Phenobarbital-responsive Enhancer Module (PBREM) (AID 2282955); conditions: HepG2 PBREM cis-reporter, Attagene multiplexed transcription; actives raise or lower the signal
# How it was run: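 Multiplexed cis-reporter readout in human hepatoma HepG2 cells; PBREM-regulated transcript quantified after 24 h exposure by fluorescent RT-PCR fragment analysis. Signal changes up or down fitted relative to DMSO.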
# [2] = target: Paired box protein Pax-6 (Homo sapiens) (UniProt P26367); assay: ATG_Pax6_CIS: Attagene CIS-FACTORIAL HepG2 Assay for human Paired Box 6 (PAX6) (AID 2282956); conditions: HepG2 CIS-FACTORIAL PAX6 reporter transcription, RNA readout; actives raise or lower the signal
# Sequence of Paired box protein Pax-6 (Homo sapiens) (P26367 whole entry, looked up): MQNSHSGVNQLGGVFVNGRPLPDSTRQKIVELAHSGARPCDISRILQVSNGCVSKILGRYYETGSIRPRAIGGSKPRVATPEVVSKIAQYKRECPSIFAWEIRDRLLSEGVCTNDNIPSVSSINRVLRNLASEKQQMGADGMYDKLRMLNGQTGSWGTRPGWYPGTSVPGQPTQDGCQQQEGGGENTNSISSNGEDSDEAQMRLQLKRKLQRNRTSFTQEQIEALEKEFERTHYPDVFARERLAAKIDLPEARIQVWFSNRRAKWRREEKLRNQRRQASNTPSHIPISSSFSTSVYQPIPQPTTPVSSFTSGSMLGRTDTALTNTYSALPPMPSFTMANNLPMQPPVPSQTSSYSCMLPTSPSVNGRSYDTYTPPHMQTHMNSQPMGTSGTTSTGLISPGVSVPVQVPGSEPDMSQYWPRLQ
# How it was run: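 After twenty-four hours of chemical exposure, transfected HepG2 cells are harvested for RNA. Cis-promoter reporter transcripts are amplified, fluorescently labelled and sized by capillary electrophoresis, with gain and loss of signal scored against DMSO.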
# [3] = ATG_PXRE_CIS: Attagene CIS-FACTORIAL HepG2 Assay for human Pregnane X Receptor Element (PXRE) (AID 2282957); conditions: HepG2 Attagene CIS-FACTORIAL PXRE reporter, mRNA; actives raise or lower the signal
# How it was run: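 HepG2 cells transiently transfected with cis-element-driven multiplexed reporter units; after 24 h chemical exposure, reporter mRNA measured by RT-PCR, 6-FAM labelling, HpaI digestion and capillary electrophoresis. Bidirectional fitting relative to DMSO.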
# [4] = ATG_RORE_CIS: Attagene CIS-FACTORIAL HepG2 Assay for human RAR-related Orphan Receptor Element (RORE) (AID 2282959); conditions: HepG2 Attagene cis-factorial RORE reporter, mRNA; actives raise or lower the signal
# How it was run: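 Transfect HepG2 with MRTUs; treat 24 h; extract RNA; RT with oligo(dT); PCR with reporter-specific primers; 6-FAM primer extension; HpaI digest 2 h at 37 C; capillary electrophoresis. Fit vs DMSO, bidirectional.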
# [5] = ATG_Sox_CIS: Attagene CIS-FACTORIAL HepG2 Assay for human SRY-box transcription factor (SOX) (AID 2282960); conditions: HepG2 Attagene cis-factorial SOX reporter, mRNA; actives raise or lower the signal
# How it was run: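 Fluorescence-labelled cDNA fragments from reporter transcripts, sized by CE, give the signal. Cells: HepG2, transiently transfected with cis-regulated reporter units. Exposure 24 h; DMSO negative control; bidirectional curve fitting.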
# [6] = ATG_SREBP_CIS: Attagene CIS-FACTORIAL HepG2 Assay for human Sterol Regulatory Element Binding (SREBP) (AID 2282962); conditions: HepG2 Attagene cis-factorial SREBP reporter, mRNA; actives raise or lower the signal
# How it was run: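 Twenty-four hours after chemical dosing of transfected HepG2 cultures, reporter RNA was converted to cDNA, amplified, end-labelled with 6-FAM and resolved by capillary electrophoresis. Responses were fitted relative to DMSO.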
# [7] = target: Signal transducer and activator of transcription 3 (Homo sapiens) (UniProt P40763); assay: ATG_STAT3_CIS: Attagene CIS-FACTORIAL HepG2 Assay for human Signal Transducer and Activator of Transcription 3 (STAT3) (AID 2282963); conditions: HepG2, Attagene cis-factorial STAT3 reporter transcription; actives raise or lower the signal
# Sequence of Signal transducer and activator of transcription 3 (Homo sapiens) (P40763 whole entry, looked up): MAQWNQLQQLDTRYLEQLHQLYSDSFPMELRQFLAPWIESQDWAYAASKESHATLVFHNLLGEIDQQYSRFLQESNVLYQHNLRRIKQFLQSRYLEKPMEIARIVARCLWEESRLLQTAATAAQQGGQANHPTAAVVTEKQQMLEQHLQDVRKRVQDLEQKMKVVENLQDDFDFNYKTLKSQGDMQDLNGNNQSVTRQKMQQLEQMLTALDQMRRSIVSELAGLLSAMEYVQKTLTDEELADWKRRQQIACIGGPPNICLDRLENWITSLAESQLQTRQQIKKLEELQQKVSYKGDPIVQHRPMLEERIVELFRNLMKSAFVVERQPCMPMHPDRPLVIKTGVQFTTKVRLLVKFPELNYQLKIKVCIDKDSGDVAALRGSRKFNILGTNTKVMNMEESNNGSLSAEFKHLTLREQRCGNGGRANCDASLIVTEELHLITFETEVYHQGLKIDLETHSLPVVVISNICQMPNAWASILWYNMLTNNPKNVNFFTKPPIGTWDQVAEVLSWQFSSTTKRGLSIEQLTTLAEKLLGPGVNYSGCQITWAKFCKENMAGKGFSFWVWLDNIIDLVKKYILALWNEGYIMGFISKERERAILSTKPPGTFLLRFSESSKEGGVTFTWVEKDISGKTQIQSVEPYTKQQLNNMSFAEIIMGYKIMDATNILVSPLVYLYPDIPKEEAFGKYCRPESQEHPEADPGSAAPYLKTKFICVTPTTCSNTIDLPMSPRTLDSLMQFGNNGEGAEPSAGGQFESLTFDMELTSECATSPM
# How it was run: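 HepG2 cells transiently transfected with multiple cis-element-driven reporter units report endogenous transcription factor activity. After 24 h compound exposure, reporter mRNA is measured by RT-PCR, 6-FAM labelling, HpaI digestion and capillary electrophoresis. Fitted bidirectionally versus DMSO.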
# [8] = ATG_TAL_CIS: Attagene CIS-FACTORIAL HepG2 Assay for human TAL Basal Promoter (AID 2282966); conditions: HepG2 Attagene cis-factorial TAL promoter reporter; actives raise or lower the signal;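 further: background control endpoint measuring basal TAL promoter reporter mRNA not a specific factor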
# How it was run: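 HepG2 cells transiently transfected with multiplexed cis-promoter reporter units, dosed 24 h. Reporter mRNA quantified by RT-PCR, 6-FAM labelling, HpaI digestion and capillary electrophoresis; TAL basal promoter serves as background control, fitted bidirectionally versus DMSO.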
# [9] = ATG_TGFb_CIS: Attagene CIS-FACTORIAL HepG2 Assay for human Transforming Growth Factor (TGF) (AID 2282967); conditions: HepG2 Attagene CIS TGFb reporter, mRNA transcription; actives raise or lower the signal
# How it was run: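 After a 24-hour incubation with compound, transfected HepG2 cells were lysed for RNA; reporter cDNA was amplified, fluorescently end-labeled and separated by CE. DMSO served as baseline for bidirectional fits.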
# [10] = ATG_VDRE_CIS: Attagene CIS-FACTORIAL HepG2 Assay for human Vitamin D Receptor Element (VDRE) (AID 2282968); conditions: HepG2 VDRE cis-reporter transcription, actives raise or lower the signal
# How it was run: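 Transiently transfected HepG2 cells carrying cis-regulated reporter transcription units were exposed for 24 h. Reporter mRNA was measured by RT-PCR with fluorescent labelling and capillary electrophoresis, and fitted in both directions against DMSO.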
# [11] = target: Nuclear receptor subfamily 1 group I member 3 (Homo sapiens) (UniProt Q14994); assay: ATG_CAR_TRANS: Attagene TRANS-FACTORIAL HepG2 Assay for human Constitutive Androstane Receptor (CAR) (AID 2282969; active means hit-call score of the fitted dose curve at least 0.9, where 1 is the maximum;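 further: activators raise reporter mRNA above DMSO so AC50 marks induction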); conditions: HepG2 Attagene TRANS-FACTORIAL CAR reporter
# Sequence of Nuclear receptor subfamily 1 group I member 3 (Homo sapiens) (Q14994 whole entry, looked up, the tested form may be a part): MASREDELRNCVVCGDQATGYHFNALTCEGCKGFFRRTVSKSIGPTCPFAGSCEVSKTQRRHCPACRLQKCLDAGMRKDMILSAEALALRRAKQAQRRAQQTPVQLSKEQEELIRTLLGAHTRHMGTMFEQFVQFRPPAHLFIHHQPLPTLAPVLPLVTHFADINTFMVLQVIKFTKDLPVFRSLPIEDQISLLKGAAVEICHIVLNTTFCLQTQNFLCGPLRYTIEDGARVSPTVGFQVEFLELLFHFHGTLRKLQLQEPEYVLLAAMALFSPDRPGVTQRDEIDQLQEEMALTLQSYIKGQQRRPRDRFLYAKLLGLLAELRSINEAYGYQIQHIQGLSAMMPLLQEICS
# How it was run: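 HepG2 cells transiently transfected with GAL4-UAS reporter units; TRANS format reads activity of exogenous chimeric NR-Gal4 protein. After 24 h dosing, reporter mRNA quantified by RT-PCR, 6-FAM labelling and capillary electrophoresis; gain of signal fitted against DMSO.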
# [12] = target: Estrogen receptor (Homo sapiens) (UniProt P03372); assay: ATG_ERa_TRANS: Attagene TRANS-FACTORIAL HepG2 Assay for human Estrogen Receptor alpha (ERa) (AID 2282970; active means hit-call score of the fitted dose curve at least 0.9, where 1 is the maximum); conditions: HepG2 Attagene TRANS ERa GAL4 reporter, mRNA
# Sequence of Estrogen receptor (Homo sapiens) (P03372 whole entry, looked up, the tested form may be a part): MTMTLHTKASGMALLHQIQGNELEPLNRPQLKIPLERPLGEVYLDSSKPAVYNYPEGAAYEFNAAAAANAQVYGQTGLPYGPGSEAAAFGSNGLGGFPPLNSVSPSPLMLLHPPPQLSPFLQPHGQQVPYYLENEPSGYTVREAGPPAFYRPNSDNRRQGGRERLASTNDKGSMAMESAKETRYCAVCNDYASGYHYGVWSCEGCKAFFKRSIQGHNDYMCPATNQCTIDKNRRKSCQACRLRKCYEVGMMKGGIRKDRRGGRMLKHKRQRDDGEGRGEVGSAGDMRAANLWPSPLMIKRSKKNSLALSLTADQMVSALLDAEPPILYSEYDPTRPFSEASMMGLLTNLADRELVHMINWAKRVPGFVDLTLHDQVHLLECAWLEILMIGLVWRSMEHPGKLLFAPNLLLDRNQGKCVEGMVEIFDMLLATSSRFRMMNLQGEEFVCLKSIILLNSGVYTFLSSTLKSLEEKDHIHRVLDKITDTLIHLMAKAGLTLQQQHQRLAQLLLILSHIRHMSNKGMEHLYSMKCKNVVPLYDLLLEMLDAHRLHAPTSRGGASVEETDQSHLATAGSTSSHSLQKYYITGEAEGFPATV
# How it was run: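 HepG2 cells transiently transfected with multiplexed GAL4-UAS reporter units read out chimeric NR-Gal4 activity. After 24 h compound exposure, reporter mRNA was quantified by RT-PCR, 6-FAM labeling, HpaI digestion and capillary electrophoresis, relative to DMSO.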
# [13] = target: X-box-binding protein 1 (Homo sapiens) (UniProt P17861); assay: ATG_Xbp1_CIS: Attagene CIS-FACTORIAL HepG2 Assay for human X-box Binding Protein 1 (XBP1) (AID 2282972); conditions: HepG2 XBP1 cis-element reporter, Attagene multiplex; actives raise or lower the signal
# Sequence of X-box-binding protein 1 (Homo sapiens) (P17861 whole entry, looked up): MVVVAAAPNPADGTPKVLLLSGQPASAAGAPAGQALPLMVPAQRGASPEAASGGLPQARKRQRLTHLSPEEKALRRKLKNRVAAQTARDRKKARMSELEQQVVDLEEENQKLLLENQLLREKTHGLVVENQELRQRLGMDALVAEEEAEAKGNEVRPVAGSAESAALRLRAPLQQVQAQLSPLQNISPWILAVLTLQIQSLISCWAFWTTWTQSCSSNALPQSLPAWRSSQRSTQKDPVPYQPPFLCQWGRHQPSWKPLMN
# How it was run: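 After a 24-hour chemical exposure of HepG2 cells carrying cis-regulated reporters, reporter mRNA levels are assessed. Quantification uses RT-PCR, 6-FAM labelling and capillary electrophoresis. Gain- or loss-of-signal is fitted against DMSO.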
# [14] = ATG_M_19_TRANS: Attagene TRANS-FACTORIAL HepG2 Assay for M19 Transcription Factor (Internal Marker) (AID 2282974; active means hit-call score of the fitted dose curve at least 0.9, where 1 is the maximum); conditions: HepG2 Attagene TRANS-FACTORIAL M19 internal marker reporter
# How it was run: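 Multiplexed TRANS format: HepG2 liver cells bearing transient GAL4-UAS reporter units, chemical treatment 24 h, reporter transcripts quantified by RT-PCR plus capillary electrophoresis. DMSO defines baseline.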
# [15] = ATG_GAL4_TRANS: Attagene TRANS-FACTORIAL HepG2 Assay for GAL4 (Internal Marker) (AID 2282976; active means hit-call score of the fitted dose curve at least 0.9, where 1 is the maximum); conditions: HepG2 Attagene TRANS GAL4 internal marker reporter
# How it was run: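 Background-control readout: GAL4-UAS reporter transcript in transiently transfected HepG2 cells after 24 h compound exposure. Measured by RT-PCR, 6-FAM primer extension, HpaI digest and capillary electrophoresis; gain-of-signal fit versus DMSO.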
# [16] = target: Transcription factor Sp1 (Homo sapiens) (UniProt P08047); assay: ATG_Sp1_CIS: Attagene CIS-FACTORIAL HepG2 Assay for human Specificity Protein 1 (Sp1) (AID 2282961); conditions: HepG2 Sp1 cis-reporter transcription, actives raise or lower the signal
# Sequence of Transcription factor Sp1 (Homo sapiens) (P08047 whole entry, looked up): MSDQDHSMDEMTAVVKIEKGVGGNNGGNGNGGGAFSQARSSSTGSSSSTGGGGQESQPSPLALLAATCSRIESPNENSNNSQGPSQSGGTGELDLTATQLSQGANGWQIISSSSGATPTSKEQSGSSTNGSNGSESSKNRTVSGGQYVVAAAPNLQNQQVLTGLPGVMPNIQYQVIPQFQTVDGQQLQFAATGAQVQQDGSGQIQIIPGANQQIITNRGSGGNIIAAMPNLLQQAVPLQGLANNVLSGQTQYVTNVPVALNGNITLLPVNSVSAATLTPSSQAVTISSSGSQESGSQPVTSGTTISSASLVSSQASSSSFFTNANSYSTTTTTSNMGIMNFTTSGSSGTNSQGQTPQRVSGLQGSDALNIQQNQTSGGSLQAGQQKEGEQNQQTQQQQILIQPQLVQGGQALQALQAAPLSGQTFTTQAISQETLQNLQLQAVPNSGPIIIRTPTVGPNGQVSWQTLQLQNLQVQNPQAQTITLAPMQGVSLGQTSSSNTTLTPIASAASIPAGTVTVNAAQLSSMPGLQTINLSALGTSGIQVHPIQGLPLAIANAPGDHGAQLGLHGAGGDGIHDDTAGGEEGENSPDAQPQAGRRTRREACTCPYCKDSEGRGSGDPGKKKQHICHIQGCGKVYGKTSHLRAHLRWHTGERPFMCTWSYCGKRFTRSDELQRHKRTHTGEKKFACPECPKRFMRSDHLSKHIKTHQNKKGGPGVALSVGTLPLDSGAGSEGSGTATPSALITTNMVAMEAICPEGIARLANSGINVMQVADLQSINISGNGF
# How it was run: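 Chemicals are dosed onto HepG2 cells transfected with multiple cis-promoter reporter constructs, and after 24 h reporter RNA is reverse-transcribed, PCR-amplified and resolved by capillary electrophoresis for fluorescence quantitation; activity is scored up or down against DMSO.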
# [17] = ATG_TA_CIS: Attagene CIS-FACTORIAL HepG2 Assay for human TA Basal Promoter (AID 2282964); conditions: HepG2 Attagene CIS-factorial TA basal promoter reporter; actives raise or lower the signal
# How it was run: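 Transient MRTU transfection of HepG2 preceded 24 h compound exposure. Reporter mRNA levels were then read by RT-PCR with capillary electrophoresis, and this background-control endpoint was fitted bidirectionally to DMSO.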
# [18] = ATG_TCF_b_cat_CIS: Attagene CIS-FACTORIAL HepG2 Assay for human T-Cell-Factor with beta-catenin (TCF/b-cat) (AID 2282965); conditions: HepG2 TCF/beta-catenin cis-reporter transcription, actives raise or lower the signal
# How it was run: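 Cells of the HepG2 line carry transiently transfected reporter units whose promoters respond to endogenous factors. Twenty-four hours post-dosing, reporter mRNA induction is measured by fluorescent RT-PCR and capillary electrophoresis, with DMSO as baseline.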
# [19] = target: Steroid hormone receptor ERR1 (Homo sapiens) (UniProt P11474); assay: ATG_ERRa_TRANS: Attagene TRANS-FACTORIAL HepG2 Assay for human Estrogen-Related Receptor alpha (ERRa) (AID 2282971; active means hit-call score of the fitted dose curve at least 0.9, where 1 is the maximum); conditions: HepG2 Attagene TRANS reporter, ERRa transactivation
# Sequence of Steroid hormone receptor ERR1 (Homo sapiens) (P11474 whole entry, looked up, the tested form may be a part): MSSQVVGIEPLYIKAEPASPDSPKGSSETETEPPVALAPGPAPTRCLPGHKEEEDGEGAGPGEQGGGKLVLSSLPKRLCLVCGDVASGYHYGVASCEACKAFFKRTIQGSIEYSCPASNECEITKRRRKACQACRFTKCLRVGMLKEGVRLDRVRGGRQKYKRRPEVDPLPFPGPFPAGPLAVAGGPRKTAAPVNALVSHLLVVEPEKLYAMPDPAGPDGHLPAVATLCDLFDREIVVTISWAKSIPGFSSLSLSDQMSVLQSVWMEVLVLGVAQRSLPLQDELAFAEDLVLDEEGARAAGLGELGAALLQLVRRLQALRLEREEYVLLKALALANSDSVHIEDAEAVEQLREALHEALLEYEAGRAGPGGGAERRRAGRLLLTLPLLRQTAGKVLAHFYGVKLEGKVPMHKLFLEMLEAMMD
# How it was run: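 HepG2 cells transiently transfected with GAL4-UAS reporter units and chimeric NR-Gal4 constructs; after 24 hour compound incubation, reporter mRNA quantified by RT-PCR, fluorescent labelling and capillary electrophoresis, gain of signal versus DMSO.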
compound,measurement,setting,value
C=CC(C)(CCC=C(C)C)OC(=O)CC (stereo unspecified),outcome,[1],inactive
same,outcome,[2],inactive
same,AC50,[3],31 µM (active)
same,outcome,[4],inactive
same,outcome,[5],inactive
same,outcome,[6],inactive
same,outcome,[7],inactive
same,outcome,[8],inactive
same,outcome,[9],inactive
same,outcome,[10],inactive
same,outcome,[11],inactive
same,outcome,[12],inactive
same,outcome,[13],inactive
same,outcome,[14],inactive
same,outcome,[15],inactive
CCCC1CCC(=O)CC1,outcome,[1],inactive
same,outcome,[2],inactive
same,AC50,[3],27.6 µM (active)
same,outcome,[4],inactive
same,outcome,[5],inactive
same,outcome,[16],inactive
same,outcome,[6],inactive
same,outcome,[7],inactive
same,outcome,[17],inactive
same,outcome,[18],inactive
same,outcome,[8],inactive
same,outcome,[10],inactive
same,outcome,[13],inactive
same,outcome,[14],inactive
C=CCOCC(O)CO (stereo unspecified),outcome,[1],inactive
same,outcome,[2],inactive
same,outcome,[3],inactive
same,outcome,[4],inactive
same,outcome,[5],inactive
same,outcome,[6],inactive
same,outcome,[7],inactive
same,outcome,[17],inactive
same,outcome,[18],inactive
same,outcome,[8],inactive
same,outcome,[10],inactive
same,outcome,[13],inactive
same,outcome,[15],inactive
[Cl][Dy]([Cl])[Cl],outcome,[1],inactive
same,outcome,[2],inactive
same,outcome,[3],inactive
same,outcome,[4],inactive
same,outcome,[5],inactive
same,outcome,[16],inactive
same,outcome,[6],inactive
same,outcome,[7],inactive
same,outcome,[18],inactive
same,outcome,[8],inactive
same,outcome,[9],inactive
same,outcome,[10],inactive
same,outcome,[13],inactive
same,outcome,[14],inactive
same,outcome,[15],inactive
CCCCCCCCOC(=O)c1ccc(O)cc1,outcome,[1],inactive
same,outcome,[2],inactive
same,AC50,[3],13.4 µM (active)
same,outcome,[5],inactive
same,outcome,[16],inactive
same,outcome,[6],inactive
same,outcome,[7],inactive
same,outcome,[17],inactive
same,outcome,[18],inactive
same,outcome,[8],inactive
same,outcome,[9],inactive
same,outcome,[11],inactive
same,outcome,[13],inactive
same,outcome,[14],inactive
same,outcome,[15],inactive
CC1=CCC(C(C)C)=CC1,outcome,[1],inactive
same,outcome,[2],inactive
same,outcome,[3],inactive
same,outcome,[5],inactive
same,outcome,[16],inactive
same,outcome,[6],inactive
same,outcome,[7],inactive
same,outcome,[17],inactive
same,outcome,[18],inactive
same,outcome,[8],inactive
same,outcome,[9],inactive
same,outcome,[11],inactive
same,outcome,[13],inactive
same,outcome,[14],inactive
C=C1CC/C=C(\C)CC[C@@H]2[C@@H]1CC2(C)C,outcome,[1],inactive
same,outcome,[2],inactive
same,AC50,[3],26.6 µM (active)
same,outcome,[4],inactive
same,outcome,[5],inactive
same,outcome,[16],inactive
same,outcome,[6],inactive
same,outcome,[18],inactive
same,outcome,[8],inactive
same,outcome,[9],inactive
same,outcome,[10],inactive
same,outcome,[11],inactive
same,AC50,[12],14.3 µM (active)
same,outcome,[19],inactive
same,outcome,[13],inactive
same,outcome,[15],inactive
NC(=O)c1c(Cl)cccc1Cl,outcome,[1],inactive
same,outcome,[2],inactive
same,AC50,[3],0.104 µM (active)
same,outcome,[4],inactive
same,outcome,[5],inactive
same,outcome,[16],inactive
same,outcome,[6],inactive
same,outcome,[7],inactive
same,outcome,[8],inactive
same,outcome,[9],inactive
same,outcome,[10],inactive
same,outcome,[12],inactive
same,outcome,[19],inactive
same,outcome,[13],inactive
